From PubChem BioAssay (Tox21) come the findings set out here.

Values without a mark were called inactive. Records with an inconclusive call do not appear. Active and inactive are the calls of the source. Unless noted, calls follow the shape of the dose curve; as a rule, active = well fitted curve in the direction sought with a large enough effect in the repeat runs; inconclusive = weak or mixed curves; inactive = no such curve, though single readings can be large; an effect the other way counts as inactive or inconclusive.

The nature of experiment [1]: qHTS assay to identify small molecule agonists of the sonic hedgehog signaling (Shh) pathway - cell viability counter screen (AID 1259366). Also: nearly all actives have a fitted effect of over 50% in size. The gist of the method: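 Compounds in DMSO were pin-transferred onto 3T3 Gli1-Luc cells that had settled 4hr; plates then stood 24hr at 37C and 5% CO2. One hour before the end, CellTiter-Fluor was added and fluorescence recorded.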

A short description of experiment [2]: qHTS assay to identify small molecule antagonists of the sonic hedgehog signaling (Shh) pathway - cell viability counter screen (AID 1259367). Also: nearly all actives have a fitted effect of over 55% in size. The gist of the method:
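NIH/3T3-derived Gli1-Luc reporter cells, 2,000/well, plated 4 hr before compound addition, then stimulated with conditioned medium for 24 hr at 37C. Viability measured in the same wells by CellTiter-Fluor fluorescence, reagent added at 23 hr for 1 hr.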
(In general: In qHTS, concentration-response curves come from the screen itself.)

The nature of experiment [3]: qHTS assay to identify small molecule agonists of the sonic hedgehog signaling (Shh) pathway (AID 1259368; calls by dose curve; also: series mostly up to about 92 µM; nearly all actives have a fitted effect of over 15% in size). The method in brief:
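NIH/3T3-derived 3T3Gli1-Luc cells carrying a stably integrated Gli1 response element–firefly luciferase reporter were plated, left 4 hr at 37 C, then given compounds in DMSO for 24 hr. Luminescence was read 30 min after adding luciferase reagent.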

Experiment [4] can be described thus: qHTS assay to identify small molecule antagonists of the sonic hedgehog signaling (Shh) pathway (AID 1259369; calls by dose curve; also: nearly all actives have a fitted effect of over 45% in size). The method in brief: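 NIH/3T3-derived 3T3Gli1-Luc cells with stably integrated Gli1-Luc reporter were preincubated 4hr at 37 C, then given compounds in DMSO plus Shh conditioned medium and incubated 24hr. Firefly luciferase luminescence read after 30min reagent at room temperature.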

Experiment [5] in a line: qHTS assay to identify small molecule agonists of the estrogen receptor beta (ER-beta) signaling pathway - cell viability counter screen (AID 1259380). Also: nearly all actives have a fitted effect of over 30% in size. The method in brief: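 ER-beta-UAS-bla HEK293T cells in medium with 2% charcoal-stripped FBS were preincubated 6 hr at 37C, dosed with compound in DMSO for 16 hr, then after the bla read, CellTiter-Glo was added for 30 min at room temperature; luminescence recorded.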

The nature of experiment [6]: qHTS assay to identify small molecule antagonists of the estrogen receptor beta (ER-beta) signaling pathway - cell viability counter screen (AID 1259382). Also: series mostly up to about 92 µM; nearly all actives have a fitted effect of over 55% in size. The method in brief: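 ER-beta-UAS-bla HEK293T cells (2,000/well, 2% charcoal-stripped FBS) were pre-incubated 6 hr at 37C, then given compound plus 1nM final 17-beta-estradiol for 16 hr. Viability was read in the same wells by CellTiter-Glo luminescence after 30 min at room temperature.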

Experiment [7] is described as follows: qHTS assay to identify small molecule agonists or antagonists of the thyroid stimulating hormone receptor (TSHR) signaling pathway - wild type cell line counter screen (AID 1259384; calls by dose curve). The gist of the method:
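Wild-type Hek293 cells, 800/well, 18 h at 37C, then compound with Ro20-1724 for 30 min RT. cAMP by HTRF (cAMP-d2/anti-cAMP cryptate), 1 h RT, fluorescence read. 15 concentrations, triplicates.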

Experiment [8] in a line: qHTS assay to identify small molecule agonists of the estrogen receptor alpha (ER-alpha) signaling pathway in the presence of an antagonist - cell viability counter screen (AID 1259386).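 Also: series mostly up to about 92 µM; cells exposed to compounds for 22 h at 37 °C before the viability read; nearly all actives have a fitted effect of over 30% in size.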 The method in brief:
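VM7Luc4E2 cells (endogenous full-length ER-alpha, 4×ERE-luciferase) were held 5 days in phenol red-free medium with 10% charcoal-stripped FBS, plated, then given 10.0nM ICI-182,780 and compounds at 15 concentrations for 22hr at 37C; viability read by CellTiter-Fluor fluorescence.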

In experiment [9] the target is Progesterone receptor (Homo sapiens) (UniProt P06401). Kind of experiment: qHTS assay to identify small molecule agonists of the progesterone receptor (PR) signaling pathway (AID 1346784; calls by dose curve; also: nearly all actives have a fitted effect of over 30% in size). The method in brief: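 Fluorescence from LiveBLAzer B/G FRET substrate cleavage (2 hr, RT) reported PR activation in PR-UAS-bla HEK 293T cells treated 16 hr at 37C/5% CO2 with compounds; medium contained 2% charcoal-stripped FBS.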

Experiment [10] in a line: qHTS assay to identify small molecule antagonists of the progesterone receptor (PR) signaling pathway - cell viability counter screen (AID 1346798). Also: series mostly up to about 92 µM; nearly all actives have a fitted effect of over 50% in size. The gist of the method: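 CellTiter-Glo luminescence; PR-UAS-bla HEK293T, 3,000 cells/well; compound + R5020, 16 hr, 37C/5% CO2; 30 min RT before read.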
A short description of experiment [11]: qHTS assay to identify small molecule agonists of the progesterone receptor (PR) signaling pathway - cell viability counter screen (AID 1346799; calls by dose curve; also: nearly all actives have a fitted effect of over 45% in size). The method in brief: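 In parallel with the beta-lactamase readout, cytotoxicity toward PR-UAS-bla HEK293T cells was measured by CellTiter-Glo luminescence following 16 hr compound incubation in 2% charcoal-stripped FBS medium.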

Experiment [12] in a line: qHTS assay to identify small molecule antagonists of the TGF-beta/Smad signaling pathway - cell viability counter screen (AID 1346824). Also: nearly all actives have a fitted effect of over 50% in size. The method in brief: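 SBE-bla HEK 293T cells, incubated overnight, then compound plus 0.25 ng/mL TGF-beta1 (stock added) for 5 hr at 37 C. Viability was read in the same wells by CellTiter-Glo luminescence after 30 min at room temperature.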

Experiment [13] in a line: qHTS assay to identify small molecule agonists of the TGF-beta/Smad signaling pathway - cell viability counter screen (AID 1346829). Also: top concentration of the series differs between compounds; nearly all actives have a fitted effect of over 45% in size. The method in brief: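 CellTiter-Glo luminescence readout; SBE-bla HEK 293T cells, overnight plating, compound 5 hr at 37 C/5% CO2, then bla substrate 2 hr RT, then CellTiter-Glo 30 min RT.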
For experiment [14], the target named is Estrogen receptor beta (Homo sapiens) (UniProt Q92731). In words: qHTS assay to identify small molecule agonists of the estrogen receptor beta (ER-beta) signaling pathway (AID 1259377; active = well fitted activation curve with a large enough effect in the signal ratio in the repeat runs, not every such curve was filed as active; the % refers to the signal ratio). The method in brief:
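qHTS in ER-beta-UAS-bla HEK293T cells: 6 hr settling, then 16 hr compound at 37C, then LiveBLAzer substrate 2 h at RT before fluorescence reading.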

Experiment [15] has the same target. Kind of experiment: qHTS assay to identify small molecule antagonists of the estrogen receptor beta (ER-beta) signaling pathway (AID 1259378; active = well fitted inhibition curve with a large enough effect in the signal ratio in the repeat runs, not every such curve was filed as active; the % refers to the signal ratio). The gist of the method: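 ER-beta-UAS-bla HEK293T cells in 2% charcoal-stripped FBS medium treated with compound plus 1nM final 17-beta-estradiol for 16 hr at 37C. Beta-lactamase reporter read by FRET substrate fluorescence after 2 hours at room temperature.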

Experiment [16] can be described thus: qHTS assay to identify small molecule agonists of the androgen receptor (AR) signaling pathway in the presence of an antagonist - cell viability counter screen (AID 1259379). Also: series mostly up to about 92 µM; nearly all actives have a fitted effect of over 25% in size. The gist of the method:
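MDA-kb2 human breast carcinoma cells (stable MMTV-luciferase, AR/GR responsive) were seeded 3,000 cells/well, pre-incubated 5 hr at 37C without CO2, then given 3.0uM nilutamide and compounds at 15 concentrations for 16 hr. Viability was read by CellTiter-Fluor fluorescence.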

Experiment [17] concerns the target Androgen receptor (Homo sapiens) (UniProt P10275). Kind of experiment: qHTS assay to identify small molecule agonists of the androgen receptor (AR) signaling pathway in the presence of an antagonist (AID 1259381; calls by dose curve; also: nearly all actives have a fitted effect of over 15% in size). The gist of the method:
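MDA-kb2 human breast carcinoma cells carrying an MMTV-luciferase reporter (AR- and GR-responsive) were treated with compounds at 15 concentrations plus 3.0uM final nilutamide for 16hr at 37C without CO2; luminescence was read after ONE-Glo addition.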

Experiment [18] concerns the target Estrogen receptor (Homo sapiens) (UniProt P03372). Kind of experiment: qHTS assay to identify small molecule agonists of the estrogen receptor alpha (ER-alpha) signaling pathway in the presence of an antagonist (AID 1259383; calls by dose curve; also: top concentration of the series differs between compounds; nearly all actives have a fitted effect of over 15% in size). The method in brief: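 VM7Luc4E2 cells (endogenous full-length ER-alpha, 4×ERE-luciferase) were precultured 5 days in phenol red-free medium with 10% charcoal-stripped FBS, given 10.0nM ICI-182,780 (final), then treated with compounds at 15 concentrations for 22hr at 37C; luminescence read with ONE-Glo.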

The target in experiment [19] is Thyrotropin receptor (Homo sapiens) (UniProt P16473). Kind of experiment: qHTS assay to identify small molecule antagonists of the thyroid stimulating hormone receptor (TSHR) signaling pathway (AID 1259385; calls by dose curve; also: nearly all actives have a fitted effect of over 20% in size). The method in brief:
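TSHR-HEK293 cells (800/well) plated 18 h, then compounds with Ro20-1724 and TSH at 1.5 ng/mL final, 30 min at room temperature. cAMP quantified by HTRF (cAMP-d2/anti-cAMP-cryptate, 1 h); 15 concentrations in triplicate.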

For experiment [20], the target named is Progesterone receptor (Homo sapiens) (UniProt P06401). In words: qHTS assay to identify small molecule antagonists of the progesterone receptor (PR) signaling pathway (AID 1346795; active = well fitted inhibition curve with a large enough effect in the signal ratio in the repeat runs, not every such curve was filed as active; the % refers to the signal ratio; also: potency is read from the fitted curve at half-maximal effect). The method in brief:
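Fluorescence intensity measured 2 hr after adding beta-lactamase FRET substrate to PR-UAS-bla HEK293T cells that had been co-treated 16 hr with compound and 1 nM R5020 (final concentration) in 2% charcoal-stripped FBS.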
% is scaled to controls: 0 for no effect and ±100 for the full control effect.

Sequence of Estrogen receptor (Homo sapiens) (P03372 whole entry, looked up): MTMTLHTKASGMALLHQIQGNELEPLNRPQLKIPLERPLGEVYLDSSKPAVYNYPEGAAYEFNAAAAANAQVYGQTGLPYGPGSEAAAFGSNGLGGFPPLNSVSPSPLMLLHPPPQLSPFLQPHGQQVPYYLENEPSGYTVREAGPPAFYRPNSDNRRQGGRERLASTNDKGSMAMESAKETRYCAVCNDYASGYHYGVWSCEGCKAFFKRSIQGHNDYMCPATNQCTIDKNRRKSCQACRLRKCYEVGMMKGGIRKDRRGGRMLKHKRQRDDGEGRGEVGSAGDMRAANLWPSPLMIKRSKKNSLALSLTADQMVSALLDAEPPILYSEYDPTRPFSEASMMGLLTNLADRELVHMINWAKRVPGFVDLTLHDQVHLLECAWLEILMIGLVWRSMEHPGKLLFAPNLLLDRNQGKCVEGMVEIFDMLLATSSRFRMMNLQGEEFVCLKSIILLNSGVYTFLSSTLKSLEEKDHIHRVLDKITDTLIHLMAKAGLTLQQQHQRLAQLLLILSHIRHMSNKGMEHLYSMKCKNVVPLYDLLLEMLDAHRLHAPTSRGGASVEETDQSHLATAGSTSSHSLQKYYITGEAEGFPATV
Sequence of Progesterone receptor (Homo sapiens) (P06401 whole entry, looked up): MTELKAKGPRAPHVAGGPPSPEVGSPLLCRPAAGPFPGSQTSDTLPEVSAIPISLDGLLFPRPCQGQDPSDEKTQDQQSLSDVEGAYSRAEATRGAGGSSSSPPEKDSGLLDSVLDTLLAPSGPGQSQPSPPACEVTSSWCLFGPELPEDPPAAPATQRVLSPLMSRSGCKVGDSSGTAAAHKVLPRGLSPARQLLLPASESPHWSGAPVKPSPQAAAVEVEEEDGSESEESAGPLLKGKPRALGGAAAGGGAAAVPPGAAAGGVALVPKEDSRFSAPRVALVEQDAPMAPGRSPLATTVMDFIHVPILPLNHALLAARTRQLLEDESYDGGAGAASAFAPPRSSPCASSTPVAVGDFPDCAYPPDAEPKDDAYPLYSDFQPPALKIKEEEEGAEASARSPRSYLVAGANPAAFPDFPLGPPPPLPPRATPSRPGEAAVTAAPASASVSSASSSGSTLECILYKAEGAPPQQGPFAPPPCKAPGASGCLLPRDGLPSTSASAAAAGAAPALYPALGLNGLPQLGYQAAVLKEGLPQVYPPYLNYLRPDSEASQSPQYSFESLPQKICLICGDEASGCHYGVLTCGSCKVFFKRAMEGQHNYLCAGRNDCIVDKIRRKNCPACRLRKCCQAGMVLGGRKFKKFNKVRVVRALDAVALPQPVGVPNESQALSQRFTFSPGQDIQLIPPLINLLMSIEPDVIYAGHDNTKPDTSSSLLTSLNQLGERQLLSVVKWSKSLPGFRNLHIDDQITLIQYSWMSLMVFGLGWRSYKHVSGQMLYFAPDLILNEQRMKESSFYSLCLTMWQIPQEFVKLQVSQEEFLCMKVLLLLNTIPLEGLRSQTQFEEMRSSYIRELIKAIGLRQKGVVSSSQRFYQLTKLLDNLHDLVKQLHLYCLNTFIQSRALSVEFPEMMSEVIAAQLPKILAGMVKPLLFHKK
Sequence of Thyrotropin receptor (Homo sapiens) (P16473 whole entry, looked up): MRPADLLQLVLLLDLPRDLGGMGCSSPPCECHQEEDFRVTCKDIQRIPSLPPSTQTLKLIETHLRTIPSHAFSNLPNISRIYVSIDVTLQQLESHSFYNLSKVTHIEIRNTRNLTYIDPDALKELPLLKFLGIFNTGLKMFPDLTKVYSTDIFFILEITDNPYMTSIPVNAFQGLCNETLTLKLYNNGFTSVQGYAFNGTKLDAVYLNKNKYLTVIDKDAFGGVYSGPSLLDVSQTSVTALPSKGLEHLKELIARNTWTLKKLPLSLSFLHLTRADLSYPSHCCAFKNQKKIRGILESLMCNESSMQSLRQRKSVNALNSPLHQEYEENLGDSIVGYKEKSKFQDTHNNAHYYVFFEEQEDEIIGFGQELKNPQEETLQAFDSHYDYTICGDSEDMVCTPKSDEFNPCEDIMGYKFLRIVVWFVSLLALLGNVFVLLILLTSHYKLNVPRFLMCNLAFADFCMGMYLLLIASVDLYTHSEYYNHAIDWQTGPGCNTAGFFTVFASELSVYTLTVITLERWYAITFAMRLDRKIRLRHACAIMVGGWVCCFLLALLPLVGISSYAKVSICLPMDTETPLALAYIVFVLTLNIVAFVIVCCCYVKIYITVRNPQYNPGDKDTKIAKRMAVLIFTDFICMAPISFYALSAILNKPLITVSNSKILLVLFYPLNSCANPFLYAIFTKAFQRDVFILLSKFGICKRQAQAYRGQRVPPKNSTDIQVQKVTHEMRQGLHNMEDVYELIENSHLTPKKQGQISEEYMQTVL
Sequence of Estrogen receptor beta (Homo sapiens) (Q92731 whole entry, looked up): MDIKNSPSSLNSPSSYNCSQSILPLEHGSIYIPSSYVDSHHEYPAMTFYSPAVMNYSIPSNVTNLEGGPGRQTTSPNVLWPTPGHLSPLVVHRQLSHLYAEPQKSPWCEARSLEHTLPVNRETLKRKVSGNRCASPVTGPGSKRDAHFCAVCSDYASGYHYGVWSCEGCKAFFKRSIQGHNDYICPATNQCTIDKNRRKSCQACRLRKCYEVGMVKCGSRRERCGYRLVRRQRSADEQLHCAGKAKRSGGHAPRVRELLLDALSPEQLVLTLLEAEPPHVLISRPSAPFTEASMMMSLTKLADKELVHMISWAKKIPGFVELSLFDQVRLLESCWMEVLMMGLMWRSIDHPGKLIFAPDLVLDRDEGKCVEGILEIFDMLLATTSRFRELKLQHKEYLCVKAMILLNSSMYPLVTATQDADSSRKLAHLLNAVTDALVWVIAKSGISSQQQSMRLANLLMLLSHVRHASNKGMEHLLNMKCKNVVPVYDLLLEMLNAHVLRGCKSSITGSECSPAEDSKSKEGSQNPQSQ
Sequence of Androgen receptor (Homo sapiens) (P10275 whole entry, looked up): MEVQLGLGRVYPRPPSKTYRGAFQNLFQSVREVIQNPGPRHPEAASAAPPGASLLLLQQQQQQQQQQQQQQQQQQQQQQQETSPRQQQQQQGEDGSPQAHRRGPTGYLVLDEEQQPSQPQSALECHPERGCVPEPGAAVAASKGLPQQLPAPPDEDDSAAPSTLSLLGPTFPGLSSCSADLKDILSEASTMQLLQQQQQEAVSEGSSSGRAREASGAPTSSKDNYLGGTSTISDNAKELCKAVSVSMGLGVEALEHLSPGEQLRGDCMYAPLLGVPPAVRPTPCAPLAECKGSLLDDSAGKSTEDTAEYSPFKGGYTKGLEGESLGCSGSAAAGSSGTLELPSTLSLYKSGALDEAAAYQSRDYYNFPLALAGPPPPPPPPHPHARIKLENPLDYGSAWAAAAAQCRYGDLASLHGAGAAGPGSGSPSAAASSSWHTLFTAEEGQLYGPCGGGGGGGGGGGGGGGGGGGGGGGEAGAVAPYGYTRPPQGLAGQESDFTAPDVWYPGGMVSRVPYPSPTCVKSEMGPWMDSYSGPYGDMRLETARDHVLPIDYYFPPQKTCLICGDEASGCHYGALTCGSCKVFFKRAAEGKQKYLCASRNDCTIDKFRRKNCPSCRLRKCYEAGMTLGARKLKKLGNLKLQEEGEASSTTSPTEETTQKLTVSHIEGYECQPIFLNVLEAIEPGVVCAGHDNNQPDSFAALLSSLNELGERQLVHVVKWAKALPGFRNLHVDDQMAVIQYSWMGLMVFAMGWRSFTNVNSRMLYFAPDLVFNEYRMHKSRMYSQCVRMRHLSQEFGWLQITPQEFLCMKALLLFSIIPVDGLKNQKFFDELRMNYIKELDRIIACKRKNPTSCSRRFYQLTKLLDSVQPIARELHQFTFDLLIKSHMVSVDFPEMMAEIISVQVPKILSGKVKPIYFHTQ

As to `Cc1ccc(O)c(C(=O)c2ccccc2)c1`, the outcome in [1], in [2], in experiment [3], in experiment [6], in experiment [7] and in experiment [8] was inactive. For the same molecule, the outcome in experiment [10], in experiment [12] and in experiment [13] was inactive. The Potency entry in [4], in experiment [5], in experiment [9] and in [11] was “inactive” in each case.

With `C/C(=N\O)c1ccc(OCC(=O)N2CCCCC2)cc1`, the call in [1], in experiment [2], in experiment [15], in experiment [16], in experiment [17] and in [6] was inactive. The call in experiment [7], in [19], in experiment [8], in experiment [10], in experiment [12] and in experiment [13] was inactive. The Potency result in experiment [4], in experiment [14], in experiment [5], in [18], in [9] and in experiment [20] was “inactive” each time.

As to `C=CC(=O)OCCOCCOCC`, the result in experiment [1], in experiment [2], in [3], in [15], in experiment [16] and in experiment [6] was inactive. For the same molecule, the result in [8], in experiment [10], in [12] and in [13] was inactive. Besides, the Potency entry in experiment [14], in [5] and in experiment [11] was “inactive” in each case.

Take `C[C@@H]1CC[C@@]2(OC1)O[C@H]1C[C@H]3[C@@H]4CC[C@H]5C[C@@H](O)CC[C@]5(C)[C@H]4CC(=O)[C@]3(C)[C@H]1[C@@H]2C`: the results for the viability change, negative = cytotoxic in experiment [1], in experiment [2] and in experiment [12] were -4.38% [at 8.39 µM], 0.938% [at 8.39 µM] and -1.38% [at 6.97 µM], respectively. The activity change in experiment [3] is -0.0264% [at 8.39 µM]. Moreover, the results for the activity change, negative = inhibition in experiment [4], in experiment [19] and in experiment [20] were 0.87% [at 8.39 µM], -0.41% [at 8.39 µM] and 17.4% [at 8.39 µM], respectively. Further, the activity change, negative = cytotoxicity is 3.8% [at 8.39 µM] in experiment [5]; 0.111% [at 8.39 µM] in experiment [8]; 12.3% [at 8.39 µM] in experiment [10]; 3.64% [at 8.39 µM] in experiment [11]; -1.03% [at 6.97 µM] in experiment [13]. The activation in experiment [18] was 0.597% [at 8.39 µM]; in experiment [9], -0.697% [at 8.39 µM]. Also, in experiment [7], the cAMP activity change was -0.224% [at 8.39 µM].

In the case of `CCCC(=O)CC`, the molecule was called inactive in experiment [1], in [2], in experiment [3], in experiment [15], in [16] and in [6]. In addition, the result in [7], in experiment [19], in [8], in [10], in experiment [12] and in experiment [13] was inactive. Also, the Potency result in experiment [14], in experiment [5], in experiment [18], in experiment [9] and in experiment [20] was “inactive” throughout.

Consider `COC(=O)c1c(C)cc(O)c(C)c1O`, for which the molecule was classed as inactive in experiment [1], in experiment [2], in [3], in experiment [15], in [6] and in experiment [8]. In addition, the molecule was classed as inactive in [10], in experiment [12] and in experiment [13]. In addition, the Potency result in experiment [14], in experiment [5], in experiment [18] and in [9] was “inactive” each time. For the same molecule, the Potency in [20] was 19.3 µM (active).

Turning to `CC(C)C[P+](C)(CC(C)C)CC(C)C`, the call in experiment [1], in experiment [2], in experiment [3], in [15], in experiment [16] and in [6] was inactive. The call in experiment [7], in experiment [19], in experiment [8], in experiment [12] and in [13] was inactive. For the same molecule, the Potency entry in [5], in experiment [18] and in experiment [9] was “inactive” each time.

With `C=CC(=O)CC`, the molecule was called inactive in [1], in experiment [2], in experiment [3], in experiment [15], in experiment [7] and in experiment [19]. The outcome in experiment [8], in [10], in [12] and in experiment [13] was inactive. The Potency result in [14], in experiment [5], in experiment [9] and in experiment [11] was “inactive” throughout.
